High-throughput results from PubChem BioAssay.
Compounds with a hit are over-represented: about 9.5% of the library has one in this group of screens.
NS1 inh: influenza NS1 inhibition; Potency, µM (doses to about 46.1 µM), for inactives: top-dose activity, positive = more growth; 270,000 compounds, 0.4% hits; calls by dose curve; further: actives are rising curves; nearly all actives have a fitted effect of over 50% in size
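Growth recovery, yeast-based: influenza A NS1 expressed in S. cerevisiae causes slow growth, and suppressors are detected by OD600. The parent strain without NS1 is used as positive control.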
SARS PLpro yeast: inhibitors of SARS-CoV papain-like protease in yeast | S. cerevisiae expressing SARS-CoV PLpro, growth rescue | Potency, µM (doses to about 32.9 µM), without a hit: top-dose activity, positive = growth rescue, most hits filed as activators | 330,000 compounds, 0.19% hits | AID 485353; calls by dose curve; further: 0% is about no effect; nearly all actives have a fitted effect of over 55% in size
Pf growth 96h: inhibits malaria parasite growth, 96 h; P. falciparum luciferase reporter growth, 96 h; Potency, µM (series often up to 28.7 µM), for the others: at the top dose activity change, negative = inhibition, most hits filed as inhibitors; 320,000 compounds, 6.9% hits; AID 504834; further: on the % scale 0 is the no-effect control and ±100 the full control effect
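Luminescence readout: decreased luciferase signal marks inhibited growth of reporter-expressing P. falciparum in infected red cells (2% hematocrit, 0.05% parasitemia final), exposed to compound two generations (96 h, 37 C, 5% CO2).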
RE007 growth inh: less growth of the S. pombe RE007 Vpr strain; S. pombe RE007 Vpr strain, BacTiter-Glo ATP luminescence, 24 h; AID 651644; 360,000 compounds, 0.21% hits; Potency, µM (doses to about 92.2 µM), inactives show at the top dose activity change, negative = less growth, usual class: inhibitors; active means well fitted falling curve with a large enough effect; inconclusive means small, poorly fitted or top-dose-only effect; inactive means no such curve, though single readings can be large or run the other way; further: on the % scale 0 is the no-effect control and ±100 the full control effect; nearly all actives have a fitted effect of over 50% in size
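Fission yeast strain RE007, carrying one chromosomally integrated HIV-1 vpr copy, was seeded at OD 0.01 in PMG+AL medium with 23 nL pinned compound. After 24 h at 30 °C and 99% humidity, viability was read by BacTiter-Glo luminescence.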
Pf growth 48h: inhibits P. falciparum growth in the first generation, 48 h; 310,000 compounds, 5.9% hits; Potency, µM (series often up to 28.7 µM), without a hit: at the top dose activity change, negative = inhibition, most hits filed as inhibitors; P. falciparum luciferase growth in erythrocytes, 48 h; AID 504832; further: on the % scale 0 is the no-effect control and ±100 the full control effect
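Luciferase-expressing parasites in RBCs, 2% Hct / 0.1% parasitemia final; RPMI 1640 + 0.5% Albumax; 37 C, 5% CO2, one generation; luminescence read-out, lower signal = inhibition.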
Active calls of the source: *; [ ] = remark or other dose. Unless noted, the call rests on the fitted dose curve; in most records, active means well fitted inhibition curve with a large enough effect; inconclusive means small, poorly fitted or top-dose-only effect, or another doubt; inactive means no such curve, though single readings can be large or run the other way. Potency means the concentration at half of the fitted maximal effect.

CN1CCc2c(sc(NC(=O)c3ccc(S(=O)(=O)N4CCCCCC4)cc3)c2C(N)=O)C1 was read as NS1 inh -9%, SARS PLpro yeast 0%, Pf growth 96h inconclusive, RE007 growth inh -2% and Pf growth 48h inconclusive.
For CC(C)c1ccc(OCC(=O)Nc2ccncc2)cc1 the results were NS1 inh -3%, SARS PLpro yeast -3%, Pf growth 96h 29%, RE007 growth inh 5% and Pf growth 48h 13%.
`O=c1cc(-c2ccccc2F)oc2ccccc12` gave NS1 inh -7%, SARS PLpro yeast -29%, Pf growth 96h 356%, RE007 growth inh 63µM* and Pf growth 48h 349%.
For CC(CN1CCOCC1)C(=O)c1ccccc1 (configuration not stated) the results were NS1 inh -11%, SARS PLpro yeast 6%, Pf growth 96h 33% and RE007 growth inh -6%.
For O=C(c1ccco1)N1CCC(c2nc3c(nnn3Cc3ccccc3Cl)c(=O)[nH]2)CC1 the results were NS1 inh 7%, SARS PLpro yeast 3%, Pf growth 96h -11%, RE007 growth inh 6% and Pf growth 48h inconclusive.
For Cc1cnc(NC(=O)Nc2ccccc2)c(C)n1 the results were NS1 inh -5%, SARS PLpro yeast -4%, Pf growth 96h -2% and RE007 growth inh -2%.
Screening O=[N+]([O-])c1ccc(C(O)CSC(=S)N2CCCCC2)cc1 (configuration not stated) returned NS1 inh 3%, SARS PLpro yeast -2%, Pf growth 96h 172%, RE007 growth inh 4% and Pf growth 48h 135%.
CN(C)N1C(N)=C(C#N)C(c2ccsc2)C2=C1CC(C)(C)CC2=O (configuration not stated) was read as NS1 inh 20%, SARS PLpro yeast 2%, Pf growth 96h 14% and Pf growth 48h -20%.
Cc1ccc(-n2c(C)cc3c2CCCC3=O)cc1 was read as NS1 inh -2%, SARS PLpro yeast -4%, Pf growth 96h -1%, RE007 growth inh -19% and Pf growth 48h 10µM*.
Screening CC(NC(=O)Nc1ccc(Cl)c(Cl)c1)C(c1ccccc1)N1CCOCC1 (configuration not stated) returned NS1 inh -31%, SARS PLpro yeast -109%, Pf growth 96h 5.2µM*, RE007 growth inh -3% and Pf growth 48h inconclusive.
Screening COc1ccc(/C=N/NC(=O)CNS(=O)(=O)c2ccccc2)cc1 returned SARS PLpro yeast -1%, Pf growth 96h inconclusive, RE007 growth inh 0% and Pf growth 48h -22%.
`CC1(C)OC(=O)NC1c1ccccc1` (configuration not stated) gave RE007 growth inh 0%.
CCCS(=O)(=O)c1nc(S(=O)(=O)c2ccc(C)cc2)c(N2CCOCC2)s1 was read as NS1 inh -1%, SARS PLpro yeast 4%, Pf growth 96h -23%, RE007 growth inh 13% and Pf growth 48h 12µM*.
Screening O=C(c1cc(COc2cccc(C(F)(F)F)c2)on1)N1CCC(Oc2cccnc2)CC1 returned NS1 inh -56%, SARS PLpro yeast inconclusive, Pf growth 96h 54%, RE007 growth inh -22% and Pf growth 48h -15%.
For CC(C)CNC(=O)c1oc2ccccc2c1COc1ccccc1 the results were NS1 inh -55%, SARS PLpro yeast -30%, Pf growth 96h 10µM*, RE007 growth inh -17% and Pf growth 48h 12µM*.
For O[C@@H](c1cc(-c2ccccc2)nc2c1ccc1ccccc12)C1CCCCN1 (some centres not stated) the results were NS1 inh -3%.
`CCOC(=O)C1=C(C)N(c2ccccc2)C(=O)C1` gave NS1 inh 13%, SARS PLpro yeast 18%, Pf growth 96h 10µM*, RE007 growth inh 1% and Pf growth 48h -6%.
`Cc1ccc(C2=NN(C(=O)CNCCO)C(c3cccs3)C2)cc1` (configuration not stated) gave NS1 inh 2%, SARS PLpro yeast 0%, Pf growth 96h inconclusive, RE007 growth inh -10% and Pf growth 48h inconclusive.
`CCOCCOC(=O)c1[nH]c2c(c1C)C(=O)CC(c1ccc(OC)c(OC)c1)C2` (configuration not stated) gave NS1 inh 23%, SARS PLpro yeast 1%, Pf growth 96h 1.5µM*, RE007 growth inh 2% and Pf growth 48h inconclusive.
